Experimental data from PubChem BioAssay AID1852 (Sanford-Burnham Center for Chemical Genomics, 2009).
In all, about 2,500 compounds went through this assay and about 1,100 (44%) were called active.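 How the source made its calls: active means inhibition above 50% at 4 µM in the single-point screen; inactive means inhibition of 50% or less.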 So high a share suggests a set chosen from earlier hits. Some of the results follow.

Assay: TNF-a-driven NF-kB reporter inhibitors, primary screen, selectivity assay for NOD1/NOD2 signaling inhibitor project, cell-based, HEK293T NF-kB-Luc, luminescence (AID 1852)
Settings: TNF-a induced, 14 h, at 4 µM, active compounds read high

inhibition, active:
Cc1cccnc1Nc1nc(-c2ccccn2)cs1 104%
O=C(CCl)N(Cc1ccccc1)c1ccccc1 89.7%
O=C(c1cc(COc2cccc3cnccc23)on1)N1CCC(c2ccccc2Cl)C1 (stereo not drawn) 72.7%
Cc1ccc(N=Cc2cc(Cc3ccccc3Cl)cc([N+](=O)[O-])c2O)c(O)c1 70.8%
N#CC(c1cccc(Cl)c1)c1ccc2c(C(F)(F)F)cc(C(F)(F)F)nc2n1 (stereo not drawn) 55.7%
CN1C(=O)/C(=C/c2ccccc2Cl)Sc2ccc(C(=O)N3CCCC3)cc21 89%
COc1ccc(C(=O)N/N=C(\C)c2ccccn2)cc1OC 106%
CC(=O)n1c(Cl)c(NC(=O)CCl)c2ccccc21 82.1%
O=C(Nc1ccccc1C(=O)O)c1cc(S(=O)(=O)Nc2cccc(F)c2)ccc1Cl 58.9%
COc1ccc(S(=O)(=O)Nc2cc(SCC(=O)O)c(O)c3ccccc23)cc1 98.3%
Cc1ccc2c(c1)[nH]c1c(N3CCN(Cc4ccccc4)CC3)ncnc12 72.7%
CC(C)(C)c1ccc(-n2ncc3c2CCCC3NC(=O)C2(C(N)=O)CC2)cc1 (stereo not drawn) 61.3%
COc1ccccc1C(=O)Nc1nc(-c2ccc(S(=O)(=O)N3CCOCC3)cc2)cs1 99.6%
CC(=O)N1CCCc2cc(S(=O)(=O)N3CCCC(C(=O)N4CCN(c5cccc(Cl)c5)CC4)C3)ccc21 (stereo not drawn) 57.4%
O=[N+]([O-])c1cc(Cl)c(O)c2ncccc12 102%
Cc1sc2ncnc(N3CCC(C(=O)N(C)CC(=O)Nc4ccccc4Cl)CC3)c2c1C 50.3%
COc1ccc(C(=O)/C(C#N)=N/Nc2cccc([N+](=O)[O-])c2)cc1 87.9%
COc1cccc(C(NC(C)=O)c2ccc3cccnc3c2O)c1 (stereo not drawn) 57.3%
Cc1nc2ccc(NC(=O)c3cc(S(=O)(=O)N(C)c4ccccc4)ccc3Cl)cc2s1 54.6%
CCc1cc(C(=O)N/N=C/c2ccc(O)cc2O)c2ccccc2n1 50.7%
COc1ccc2cc3c(N)nn(C(=O)Cc4ccccc4OC)c3nc2c1 91%
O=C(c1ccccc1)c1nn(-c2ccc(Cl)cc2)c(=O)cc1C(F)(F)F 54.8%
COc1ccc(C2C(O)C(c3c[nH]c4ccccc34)=NN2C(=O)CCl)cc1 (stereo not drawn) 96.7%
O=C(CN1CCCC1)N/N=C/c1c(O)ccc2ccccc12 87.6%
COC(=O)c1ccc(Nc2c([N+](=O)[O-])c(=O)oc3ccccc23)cc1 99.5%
CCc1ccc(S(=O)(=O)/N=C2\C=C(Nc3ccc(O)cc3)C(=O)c3ccccc32)cc1 106%
Cc1ccc(C)c(-n2c3nc(=O)[nH]c(=O)c-3cc3cc([N+](=O)[O-])ccc32)c1 58.5%
COc1cc(Nc2nc3ccccc3nc2NS(=O)(=O)c2ccc([N+](=O)[O-])cc2)cc(OC)c1OC 84.6%
N=C1SC(c2ccccc2)C(=O)N1c1ncc(Cc2ccccc2Cl)s1 (stereo not drawn) 106%

inhibition, inactive:
COc1cc(/C=N/NC(=O)c2cc3c(ccc4ccccc43)o2)cc(OC)c1O 36.5%
O=C(COc1cccc2ccccc12)Nc1ccc(Cl)cc1C(=O)O -62.6%
Cc1ccc(O)c(N=Cc2cc(Cc3ccccc3)cc([N+](=O)[O-])c2O)c1 -1.6%
Fc1cc(F)c2nc(Nc3nc4c(F)cccc4s3)sc2c1 -17.5%
N#Cc1cccc(NC(=O)Cn2cnc(S(=O)(=O)N3CCc4ccccc43)c2)c1 8.2%
CCCOC(=O)c1ccc(Oc2cn[nH]c2-c2ccc(O)cc2O)cc1 17.1%
O=C(c1[nH]nc2c1CCc1ccccc1-2)N1CCN(Cc2ccc3c(c2)OCO3)CC1 45.6%
CCc1c(C)nc2ccc(Br)cc2c1SCCC#N 43.8%
O=C(Nc1nc2c(Cl)cccc2s1)c1ccc([N+](=O)[O-])o1 6.3%
O=c1c(Cl)c(Cl)cnn1Cc1ccc(F)cc1 33.4%
Cc1csc(NC(=O)C2CC(=O)N(c3ccc(C)c(C)c3)C2)n1 (stereo not drawn) -11.9%
CCOC(=O)C1CCN(c2ncnc3c2cnn3-c2ccc(Cl)cc2)CC1 36.4%
Cn1ncc([N+](=O)[O-])c1C(=O)Nc1ccc(-c2ccccc2)cc1 -39.7%
CCc1ccc(S(=O)(=O)/N=C2\C=C(Nc3ccc(C(=O)O)cc3)C(=O)c3ccccc32)cc1 49.3%
CCSc1nsc(NC(=O)Nc2cccc(C(C)=O)c2)n1 30.4%
Cc1ccc(S(=O)(=O)/C(=C/Cl)NC(=O)c2ccccc2)cc1 11.6%
Cc1ccccc1S(=O)(=O)Cc1ccc(C(=O)N2CCN(c3cccc(C)c3C)CC2)o1 -33.6%
Cc1ccc(NC(=O)c2ccc(S(=O)(=O)NCC3CCCO3)cc2)cc1C (stereo not drawn) 4.7%
Cc1onc(-c2ccccc2)c1C(=O)Nc1ncc([N+](=O)[O-])s1 48.5%
CC1Sc2ccc(S(=O)(=O)N3CCC(C(=O)Nc4ccc(Cl)cc4)CC3)cc2NC1=O (stereo not drawn) 44%
CCSc1nnc(Cc2cc(=O)[nH]c(=O)[nH]2)n1-c1cc(C)ccc1C 16.9%
CCN(CC)C(=O)C1CCCN(C(=O)c2cc(COc3ccc4ncccc4c3)on2)C1 (stereo not drawn) 36%
COCCn1c(C)cc(C(=O)CSc2nnc3ccccn23)c1C 17.3%
O=C(N/N=C/c1ccccn1)c1ccc(Cl)cc1 -21.2%
CCN1C(=O)C(CC(=O)Nc2cccc(C(C)=O)c2)S/C1=N\c1ccccn1 (stereo not drawn) -2.9%
COc1cc(/C=C/c2ccc3cccc(O)c3n2)cc(Br)c1OC 28.6%
Cc1ccc[n+](CC(=O)Nc2ccc(Cl)c([N+](=O)[O-])c2)c1 -10%
O=C(c1cn(-c2ccccc2)nc1-c1ccccc1)n1nnc2ccccc21 27.6%
Cc1ccc(/C=C/c2ccc(N(C)C)cc2)[n+](C)c1 28.5%
